Assay outcomes from PubChem BioAssay.
USP30 block – human USP30 deubiquitinase inhibition; actives 5.3% (n = 47,000); inhibition, % at 25 µM; Q70CQ3; purified USP30, Ub-rhodamine cleavage fluorescence
USP10 block – inhibitors of human USP10 deubiquitinase; Q14694; purified USP10, Ub-rhodamine fluorescence, 60 min; inhibition, % at 20 µM; actives 1.1% (n = 47,000)
OTUD3 inh – human OTUD3 deubiquitinase inhibition | Q5T2D3 | purified OTUD3, Ub-rhodamine fluorescence, 2 h | inhibition, % at 25 µM | actives 0.7% (n = 47,000)
USP17 inh – inhibitors of human USP17 deubiquitinase; A8MUK1; purified USP17, Ub-rhodamine cleavage fluorescence, 3 h; inhibition, % at 50 µM; actives 6.5% (n = 47,000); AID 1645855
USP28 block – human USP28 deubiquitinase inhibition; Q96RU2; purified USP28, Ub-rhodamine cleavage fluorescence, 30 min; inhibition, % at 25 µM; actives 3% (n = 47,000); AID 1645857
Target sequence (Q96RU2 whole entry, looked up): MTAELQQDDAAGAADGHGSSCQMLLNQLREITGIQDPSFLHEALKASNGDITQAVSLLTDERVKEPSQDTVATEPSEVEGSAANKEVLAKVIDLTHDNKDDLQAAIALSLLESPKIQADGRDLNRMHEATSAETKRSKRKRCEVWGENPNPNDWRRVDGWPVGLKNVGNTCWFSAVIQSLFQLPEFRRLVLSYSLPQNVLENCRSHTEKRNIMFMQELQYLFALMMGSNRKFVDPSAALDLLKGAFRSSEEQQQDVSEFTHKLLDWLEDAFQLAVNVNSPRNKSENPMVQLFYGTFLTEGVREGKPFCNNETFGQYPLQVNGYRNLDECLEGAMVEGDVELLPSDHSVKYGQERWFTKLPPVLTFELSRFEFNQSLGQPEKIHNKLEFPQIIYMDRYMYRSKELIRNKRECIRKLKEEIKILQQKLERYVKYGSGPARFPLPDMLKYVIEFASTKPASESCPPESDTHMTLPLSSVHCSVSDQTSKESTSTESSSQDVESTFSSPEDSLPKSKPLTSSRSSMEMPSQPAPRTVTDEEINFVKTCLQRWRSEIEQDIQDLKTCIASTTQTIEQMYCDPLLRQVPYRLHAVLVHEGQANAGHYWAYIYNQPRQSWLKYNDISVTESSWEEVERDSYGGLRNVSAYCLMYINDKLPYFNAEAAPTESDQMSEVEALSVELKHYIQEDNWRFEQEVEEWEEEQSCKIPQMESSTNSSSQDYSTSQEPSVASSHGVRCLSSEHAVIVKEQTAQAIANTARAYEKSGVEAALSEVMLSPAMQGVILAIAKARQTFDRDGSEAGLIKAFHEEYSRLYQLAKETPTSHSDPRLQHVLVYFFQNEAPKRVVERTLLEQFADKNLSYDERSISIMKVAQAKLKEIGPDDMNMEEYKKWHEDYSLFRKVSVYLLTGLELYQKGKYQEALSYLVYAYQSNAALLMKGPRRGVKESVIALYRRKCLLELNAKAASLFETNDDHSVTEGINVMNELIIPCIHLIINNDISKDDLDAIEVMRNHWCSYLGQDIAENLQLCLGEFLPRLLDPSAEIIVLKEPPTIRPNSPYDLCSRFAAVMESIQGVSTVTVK
USP8 inh – blocks human USP8 ubiquitin-rhodamine cleavage | P40818 | purified USP8, Ub-rhodamine cleavage fluorescence, 30 min | inhibition, % at 20 µM | actives 4.2% (n = 47,000)
Hits are given with their value; . = inactive; / = not tested or not shown. In the library only some 13% were active in any assay of this set; here they are far more common. No stated cut-off is given here; in the data, active means inhibition above about 30%; inactive means the rest.

SMILES	USP30 block	USP10 block	OTUD3 inh	USP17 inh	USP28 block	USP8 inh
O=[N+]([O-])c1ccc(NCCc2csc(-c3cccc(Cl)c3)n2)nc1	.	.	.	.	.	.
c1coc(-c2cc3nc(NCCCn4ccnc4)ccn3n2)c1	.	.	.	46	.	.
Cc1ccccc1CN1C[C@@H]2c3nc(NCC4CC4)ncc3CS(=O)(=O)[C@@H]2C1	.	.	.	.	.	35
Clc1cccc(CN2CCc3nc(N4CCOCC4)ncc3C2)c1	.	.	.	.	.	.
Cc1ccc(CSc2ncnc3c2sc2nc(-c4ccccc4)c4c(c23)CC(C)(C)OC4)cc1	.	.	.	.	.	.
CCOc1ccc2nc(C(=O)NCc3ccc4c(c3)OCO4)cn2n1	41	.	.	32	.	.
O=C(COc1ccc(Cl)cc1)N1CCc2[nH]nc(-c3ccc(Cl)cc3)c2C1	33.3	.	.	.	.	.
Cc1ccc(NC(=O)c2c(C)sc3c(=O)n(C(C)C)cnc23)c(C)c1	.	.	.	.	.	.
O=c1cc(CN2CCN(Cc3cccc(F)c3)CC2)cc[nH]1	.	.	.	/	.	.
O=C(NCc1ccccc1Cl)c1ccc2c(c1)NC(=O)c1ccccc1S2(=O)=O	.	.	.	.	.	.
COc1ccc(-c2nnc(N3CCC(C(=O)NC4CCCC4)CC3)o2)cc1	80	.	.	75	.	.
OCCNc1nc(-c2ccccc2)nc2c1oc1ccccc12	71	.	.	60	.	.
Cc1cc2c(cn1)C(=O)c1c(O)cc(O)cc1C2=O	.	.	.	.	34	.
Cc1ccccc1NC(=O)c1ccc(N2CCCCC2)nn1	70	.	.	47	.	.
O=C(OCC(=O)N1CCCCCC1)c1ccc2[nH]c3c(c2c1)CCCC3	.	.	.	.	.	.
CCC1(c2ccc(F)cc2)NC(=O)N(CC(=O)NCc2ccccc2)C1=O (centres undefined)	.	.	.	.	.	.
CC1Oc2ccccc2N(CC(=O)Nc2cn[nH]c2)C1=O (centres undefined)	.	.	.	.	.	.
N#C/C(=C\c1ccc(-c2cc(Cl)ccc2Cl)o1)c1nnc2n1CCCCC2	.	.	.	.	.	.
CC(C)c1ccc(NC(=O)C2C3C=CC4(O3)C2C(=O)N(CCCN2CCC(Cc3ccccc3)CC2)C4C(=O)NC2CCCCC2)cc1 (centres undefined)	35.7	.	.	.	.	.
Cc1ccccc1-c1noc(-c2ccccc2OCC(=O)NC(C)C)n1	49	.	.	62	.	.
O=C(Nc1nc2c(s1)COCC2)c1cc(-c2ccco2)[nH]n1	.	.	64	73	64	86
Cc1cc(O)c2c3c(c(O)cc2c1)C(=O)c1c(O)cccc1C3=O	.	.	67	63	73	.
CC(C(=O)NCc1ccc2c(c1)OCO2)n1nc(-c2ccccc2)c2cc(Cl)ccc21 (centres undefined)	.	.	.	34.7	.	.
COc1cccc2c1OCC(NS(=O)(=O)c1cc(C)ccc1C)C2 (centres undefined)	.	.	82.1	.	.	.
COc1ccc(NC(=O)c2ccco2)cc1NC(=O)COc1ccc(Cl)cc1Cl	.	.	.	.	.	42.5
SMILES	USP30 block	USP10 block	OTUD3 inh	USP17 inh	USP28 block	USP8 inh
O=C(CC[C@@H]1NC(=O)N(Cc2ccccc2)C1=O)Nc1ccc2c(c1)OCO2	.	.	.	.	.	.
O=C(CCc1nc2sc3c(c2c(=O)[nH]1)CCCCC3)Nc1ccc(F)cc1F	.	.	.	.	.	42.2
CCOc1cc(C2Nc3ccccc3C(=O)N2c2ccc3c(c2)OCO3)ccc1O (centres undefined)	.	.	.	.	.	30.9
COc1ccc2[nH]c(=O)c(CN(Cc3ccc(F)cc3)C(=O)Nc3ccccc3OC)cc2c1	.	.	.	.	.	.
Cc1cc(C)cc(NC(=O)CSc2ccc(-c3ccncc3)nn2)c1	55	.	.	.	.	.
Cc1ccc(C)c(CN2CCC(CNC(=O)CCc3nnc4ccc(N5CCCCC5)nn34)CC2)c1	.	.	.	.	33	.
O=C1CC2C3CCC(=O)c4c(O)ccc(c43)C2(O)c2cccc(O)c21 (centres undefined)	.	.	.	46.9	36.9	34.6
O=C(Nc1nc2c(s1)CN(C(=O)c1cnn(-c3ccccc3)n1)CC2)C1CCCO1 (centres undefined)	.	.	.	.	.	.
CC(Oc1ccc(Cl)cc1)C(=O)OCC(=O)Nc1ccc2[nH]c(=O)[nH]c2c1 (centres undefined)	.	.	.	.	.	.
Cc1cc(C)cc(NC(=O)C2CC(=O)Nc3nc4ccccc4n32)c1 (centres undefined)	.	40	.	.	.	46
O=C(Nc1ccccc1)N1CCCN(Cc2c(F)cccc2Cl)CC1	.	.	.	.	.	.
CS(=O)(=O)N1CCCc2cc(C(=O)NCc3ccc4c(c3)OCO4)ccc21	.	.	.	.	.	.
O=C(Cn1cnc2ccccc21)N1CCc2ccccc21	.	.	.	34	.	.
Cc1cccc(-n2nnc3c(=O)n(CC(=O)Nc4ccc5c(c4)OCO5)cnc32)c1	.	.	.	.	.	31
COC(=O)Nc1cccn(Cc2c(Cl)cccc2Cl)c1=O	52	50	81	88	88	93
O=C(c1cc2c(s1)-c1ccccc1S(=O)(=O)C2)N1CCN(c2ccccc2F)CC1	.	.	.	.	.	.
O=C(Nc1ccc(Cl)cc1)C1CCCN(c2cnccn2)C1 (centres undefined)	.	.	.	33.2	.	.
COc1ccc(-c2cc(-c3nnc(CSc4nc5ccccc5n4C)o3)c3ccccc3n2)cc1OC	.	.	.	57.7	.	.
COc1cccc(CNC(=O)C2=Cc3cccc(OC)c3OC2)c1	.	.	.	.	60	.
O=C(NCCc1c[nH]c2ccccc12)C(=O)Nc1ccccc1C(=O)N1CCCC1	.	.	.	.	.	.
O=C(CN1C(=O)CC(c2ccccc2)=Nc2ccccc21)NCc1ccccc1Cl	.	.	.	.	.	.
O=S(=O)(NCCn1c(-c2ccncc2)nc2cccnc21)c1ccccc1Cl	.	.	.	.	.	.
O=C(NCc1ccccc1F)c1c(O)c2cnn(Cc3ccccc3)c2[nH]c1=O	.	.	.	32.1	.	79.6
CC1CCN(S(=O)(=O)c2nn(C)cc2C(=O)NCCN2CCCCC2)CC1	.	.	.	.	.	.
O=C1c2ccccc2C(c2c[nH]c3ccccc23)N1Cc1ccco1 (centres undefined)	.	.	.	.	.	.
N#Cc1ccc(-c2ccc(OCC(=O)Nc3ccc4c(c3)OCO4)cc2)cc1	.	.	.	56	.	43
N[C@@H](CC1=CCC=CC1)C(=O)O	.	.	.	.	.	.
O=c1[nH]c(C2CCN(S(=O)(=O)c3ccc(S(=O)(=O)NC4CC4)cc3)CC2)nc2c1nnn2Cc1cccc(Cl)c1	41.7	31.8	.	.	37.9	.
O=C(NCc1ccc2c(c1)OCO2)c1nn(C23CC4CC(CC(C4)C2)C3)cc1[N+](=O)[O-]	62	.	33	.	.	.
Cc1cccc(C)c1NC(=O)CN1C(=O)CC(c2ccccc2)=Nc2ccccc21	.	39	.	.	.	.
